This is an account of results in PubChem BioAssay AID2508 (National Center for Advancing Translational Sciences (NCATS), 2010).

Inconclusive results are not listed. A number with no mark means an inactive call. Active and inactive are the calls of the source. Calls follow the shape of the dose curve; as a rule, active = well fitted inhibition curve with a large enough effect; inconclusive = small, poorly fitted or top-dose-only effect, or effect the other way; inactive = no such curve, though single readings can be large or run the other way.

A short description of this assay: Confirmatory Assay for General miRNAs Modulators and/or Inhibitors/Activators of miR-21. The conditions noted are these: HeLa miR-21 FLuc reporter, luminescence, 48 h; series mostly up to 38.3 µM; activity change, negative = inhibition: at the top concentration. The source says:
MLSCN Grant: 1 R21 NS059478-01 Assay Provider: Qihong Huang, The Wistar Institute NCGC Assay Overview: MicroRNAs (miRNAs) are endogenously encoded small (~20-25 nucleotides), nonprotein-coding RNAs that are involved in post-transcriptional repression of target messenger RNAs (mRNAs) (Le and Hannon, 2004). Estimated to be involved in the regulation of 30% of all protein-coding mRNAs (Filipowicz et al., 2008), miRNAs play a significant role in many biological processes including cellular differentiation and tissue development (Ghildiyal and Zamore, 2009).
NCGC Assay Protocol Summary: Reagents: HeLa cells stably expressing firefly luciferase (FLuc) under the control of a CMV promoter (upstream) and a miR-21 binding sequence directly downstream of the gene. These cells endogenously express miR-21. Control compounds used were compound C3 (provided by collaborator), N6-phenyladenosine (MP Biomedicals, 0215379625), and DMSO. Assay Summary: 6uL of HeLa miR-21-FLuc cells in assay buffer (DMEM, Invitrogen #21063-029; 10% FBS, HyClone #SH30071.03) were dispensed at 2000cells/well (3.3 x 10^5 cells/mL) into Greiner solid-white TC-treated 1536-well plates using a Multidrop Combi (Thermo Fisher Scientific). Plates were incubated for one hour at 37 degree Celsius, 95% humidity, 5% CO2. These assay plates were then treated with 23nL of compound or DMSO using a Kalypsys pin tool, which allows for delivery of a 24-point titration of each compound to the assay plate, with a final compound concentration ranging from approximately 40uM to 5pM. Assay plates were then incubated for 48 hours. After incubation, plates were allowed to come to RT for one hour prior to delivery of 3uL of 3X luciferase detection reagent. After a 15 minute incubation to allow for cell lysis, luciferase activity was measured using a ViewLux CCD imager (PerkinElmer), with an average exposure time of 2-12 seconds. Keywords: NIH Roadmap, MLPCN, MLSMR, qHTS, miR-21, microRNA, firefly luciferase, FLuc.
On to `COc1ccc(NC(=O)CSc2nc(SC)ns2)c(OC)c1`, for which the Potency is 4 µM (active). With `CCc1cccc(-n2nnc(-c3nsc(NC(=O)c4cccs4)n3)c2C)c1`, the Potency is 10 µM (active).

On to `COc1ccc(CNc2nc(-c3ccco3)nn2C(=O)CC(C)C)cc1`, for which the Potency is 11.3 µM (active).

Consider `Cc1cc(C)c2c(N)c(C(=O)Nc3ccccc3F)sc2n1`, for which the Potency was 1.42 µM (active).

With `Cc1ccc(-c2nc(NCc3ccco3)n(S(C)(=O)=O)n2)cc1`, the Potency was 7.98 µM (active). As to `Cc1ccccc1Nc1nc(N)nc(CN(C)c2ccccc2)n1`, the Potency is 11.3 µM (active). On the same count and under the same terms, with `O=C(CSc1nnc(-c2ccc(Cl)cc2)o1)Nc1ccc(F)cc1` the figure was 1.79 µM (active).

Turning to `COc1cccc(NC(=O)CSc2nnc(-c3cccs3)o2)c1`, the Potency is 6.34 µM (active). Regarding `COc1ccccc1NC(=O)c1sc2nc3c(cc2c1N)CN(Cc1ccccc1)CC3`, the “activity change, negative = inhibition” value was -1.25%. `CCc1nonc1NC(=O)c1oc2ccccc2c1C`: the Potency is 7.98 µM (active). `CC1=C(c2ccc(C)c(C)c2)S(=O)(=O)N=C1N1CCC(C(=O)NCCc2ccc(Cl)cc2)CC1`: the “activity change, negative = inhibition” value was 27.4%.

As for `COCC(=O)Nc1c(C(=O)Nc2ccc3c(c2)OCCO3)oc2ccccc12`, the Potency is 0.449 µM (active). Same read-out and setting: with `O=C(CSc1nnc(-c2ccccn2)o1)Nc1cccc(Cl)c1` the figure was 2.52 µM (active); with `Clc1ccc(-n2ncc3c(NCc4ccccn4)ncnc32)cc1`, 4.49 µM (active); with `COc1cccc(-n2nnc(-c3nc(-c4cccs4)no3)c2N)c1`, 0.895 µM (active). Take `Cc1cccc(OCc2nnc(SCC(=O)Nc3ccc(N4CCOCC4)cc3)o2)c1`: the “activity change, negative = inhibition” value is -7.71%.

Consider `CSc1nsc(SCC(=O)Nc2ccc(F)cc2F)n1`, for which the Potency was 7.98 µM (active). On the same count and under the same terms, with `CN(C)c1ccc(CNc2nc(-c3ccco3)nn2S(C)(=O)=O)cc1` the figure was 6.34 µM (active). As for `c1ccc(C2=Nn3c(nnc3-c3cc(-c4ccccc4)n[nH]3)SC2)cc1`, the “activity change, negative = inhibition” value is 11.4%. Consider `Cc1cc(C)cc(NC(=O)CSc2nnc(CNC(=O)c3ccco3)o2)c1`, for which the “activity change, negative = inhibition” value was 1.68%. With `CCc1ccc2oc(C(=O)Nc3nonc3CC)c(C)c2c1`, the Potency was 7.11 µM (active). On the same count and under the same terms, with `COc1ccc(C(=O)Nc2nnc(C(C)C)s2)cc1OC` the figure was 17.9 µM (active); with `N#Cc1cc2cc3c(cc2nc1SCC(=O)N1CCOCC1)OCO3`, 1.13 µM (active). The same measure, in the same setting: the result for `CC(C)C(=O)Nc1nc2c(s1)CC(C(C)(C)C)CC2` (stereo not given) reads 2.83 µM (active); that for `COc1cc(-c2nc3cnccn3c2Nc2ccc(C(C)C)cc2)ccc1O`, 2.83 µM (active); that for `Cc1c(-c2nsc(NC(=O)c3cccs3)n2)nnn1-c1ccc(Cl)cc1`, 14.2 µM (active). Turning to `O=S(=O)(c1ccc(F)cc1)n1ccc(-c2cnc(-c3ccccc3)s2)n1`, the Potency is 5.65 µM (active). On to `CN(C(=O)CSc1nnc(-c2ccccc2F)o1)C1CCCCC1`, for which the Potency is 14.2 µM (active).

In the case of `Cc1c(-c2nc(-c3ccc(C(F)(F)F)cc3)no2)n(C)oc1=O`, the Potency is 0.318 µM (active). The same measure, in the same setting: with `CS(=O)(=O)n1nc(-c2ccc(Cl)cc2)nc1SCc1ccccc1` the figure was 5.04 µM (active). On the same count and under the same terms, with `Cc1ccc(CNc2nc3nc(C)c(Cl)c(C)n3n2)cc1` the figure was 4 µM (active); with `COc1ccc(OCC(=O)Nc2cc(-c3nc4ccccc4s3)ccc2C)cc1`, 4 µM (active); with `Cc1c(-c2nsc(NC(=O)c3cccs3)n2)nnn1-c1ccc(F)cc1`, 0.565 µM (active). Same read-out and setting: the result for `Cc1ccc(SCC(=O)Nc2ccc3oc(-c4ccc(F)cc4)nc3c2)cc1` reads 15.9 µM (active); that for `NC(=O)c1ccccc1NC(=O)c1ccc(-c2ccc(Br)cc2)o1`, 2.83 µM (active). `Cc1ccc(Nc2ncnc(N)n2)cc1C`: the Potency was 11.3 µM (active). In the case of `O=C(CSc1nnc(-c2ccc(C(F)(F)F)cn2)o1)Nc1cccc(Cl)c1`, the Potency was 2.25 µM (active). For the compound `Cc1ccc(CNc2nc(-c3ccco3)nn2S(C)(=O)=O)cc1`, the Potency is 4 µM (active).

Turning to `Cc1cccc(-n2nnc(-c3nc(-c4cccs4)no3)c2N)c1`, the Potency is 0.634 µM (active).

For the compound `COc1ccccc1NC(=O)C/C(C)=N/NC(=O)c1ccccn1`, the “activity change, negative = inhibition” value is -5.3%.
